# Experimental data taken from PubChem BioAssay.
# “And” between values parts separate entries of the source, which are not always exact repeats. Equal values may be shown once. The source made the active and inactive calls.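 How the source made its calls, unless noted: active means inhibition at or above 50% relative to wild type and mutant plate controls; inactive means inhibition below 50%.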
# Tests used:
# [1] = inhibitors of TNFa-induced NFkB p65 translocation, primary screen, imaging, HUVEC, MLSMR starter and 10KST1 sets (AID 438;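 active means inhibition above 20% together with a positive visual image hit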;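 further: compound added about 3h40 before a 20 min TNFalpha stimulation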;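 on inhibition: signal is the nuclear over cytoplasmic p65 intensity ratio per well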); conditions: HUVEC TNFa-induced p65 nuclear translocation; cell count: measured here: nuclei count (cytotoxicity indicator), at 2.08 µM; inhibition: at 2 µM, stronger effect = higher value, 0% TNFa-plus-vehicle, 100% no-TNFa wells
# [2] = reduction of polyQ htt aggregates in cells – imaging, exon1htt(103Q)mCFP cells, high-content imaging, primary screen (AID 483;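 active means visual image review flags a hit and inhibition of aggregation exceeds 20%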;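 further: compound exposure lasted 3 days before fixation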;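 on nuclei count: percent of the per-plate median nuclei count of sample wells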); conditions: exon1htt(103Q)mCFP cell line, aggregate imaging, at 2 µM; inhibition of aggregation: stronger effect = higher value; nuclei count: measured here: cell count, toxicity
# [3] = endothelial E-selectin expression blockers – imaging, HUVEC, immunofluorescence, MLSMR starter and 10KST1 sets, primary screen (AID 487;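 active means visually confirmed hit in the image check and inhibition above 20%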;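 on inhibition: signal is fraction of cell area covered by stained E-selectin grains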;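 on nuclei count: 100% = median nuclei count of all wells on the same plate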); conditions: HUVEC TNFalpha-induced E-selectin immunofluorescence imaging, at 2 µM; inhibition: stronger effect = higher value; nuclei count: measured here: cell number, toxicity
# [4] = Primary imaging screen for DUSP6 inhibitors that restore phospho-Erk in transfected HeLa cells, chemical complementation (AID 609;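 active means compounds giving at least 50% inhibition in the cell-based MKP-3 phosphatase rescue imaging test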;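 on inhibition: phospho-Erk level distribution per well compared with pooled transfected vehicle control wells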); conditions: HeLa MKP-3 transfected, phospho-Erk imaging KS statistic, at 10 µM, cells stimulated with TPA for 15 min
# [5] = target: Dual specificity protein phosphatase 6 (Homo sapiens) (UniProt Q16828); assay: as above; conditions: HeLa MKP-3 transfected, phospho-Erk imaging KS statistic; at 10 µM; stronger effect = higher value; cells stimulated with TPA for 15 min
# Chain of Dual specificity protein phosphatase 6 (Homo sapiens) (Q16828 whole entry, looked up): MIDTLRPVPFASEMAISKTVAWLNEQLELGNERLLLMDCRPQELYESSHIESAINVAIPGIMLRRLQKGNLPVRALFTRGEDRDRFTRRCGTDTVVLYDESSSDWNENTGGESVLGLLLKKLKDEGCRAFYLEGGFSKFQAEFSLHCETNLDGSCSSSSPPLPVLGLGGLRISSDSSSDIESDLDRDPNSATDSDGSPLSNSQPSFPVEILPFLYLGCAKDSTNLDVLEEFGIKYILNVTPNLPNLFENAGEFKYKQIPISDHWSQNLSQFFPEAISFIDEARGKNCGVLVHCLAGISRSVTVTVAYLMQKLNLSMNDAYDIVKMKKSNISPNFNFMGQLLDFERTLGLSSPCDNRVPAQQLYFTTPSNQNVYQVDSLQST
# [6] = target: Voltage-gated potassium channel subunit beta-2 (Rattus norvegicus) (UniProt P62483); assay: inhibitors of rat Kvbeta2 reductase activity – biochemical, NADPH fluorescence, primary screen (AID 622;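 active means fluorescence slope higher than the sample average by over 3 SD, cut at about -0.22 in these data, passing the limit was not always enough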;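 further: slope of raw intensity against log time taken from 70 to 1610 s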); conditions: recombinant KvBeta, 4-cyanobenzaldehyde reduction, at 10 µM, stronger effect = higher value
# Chain of Voltage-gated potassium channel subunit beta-2 (Rattus norvegicus) (P62483 whole entry, looked up): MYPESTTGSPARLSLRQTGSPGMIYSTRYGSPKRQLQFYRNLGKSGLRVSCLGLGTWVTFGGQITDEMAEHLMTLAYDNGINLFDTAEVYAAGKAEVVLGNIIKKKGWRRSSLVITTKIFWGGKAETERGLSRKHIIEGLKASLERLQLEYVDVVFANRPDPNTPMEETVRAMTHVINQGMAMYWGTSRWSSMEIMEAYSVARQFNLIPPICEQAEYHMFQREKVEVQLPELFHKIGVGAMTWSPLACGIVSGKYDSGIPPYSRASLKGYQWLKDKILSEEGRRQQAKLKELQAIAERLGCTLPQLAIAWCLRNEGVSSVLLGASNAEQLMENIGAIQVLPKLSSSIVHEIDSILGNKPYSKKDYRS
# [7] = target: Voltage-gated potassium channel subunit beta-2 (Rattus norvegicus) (UniProt P62483); assay: enhancers of rat Kvbeta2 NADPH turnover – biochemical, NADPH fluorescence, primary screen (AID 623;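 active means NADPH fluorescence slope more negative than the mean of all samples by about 3 SD, 99.7% confidence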;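 further: fluorescence intensity change per second fitted from 20 to 320 s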); conditions: Recombinant KvBeta, NADPH fluorescence decrease slope, 10 min; at 10 µM; stronger effect = lower value
# [8] = target: Alpha-2C adrenergic receptor (Homo sapiens) (UniProt P18825); assay: compounds altering alpha2C-coupled GIRK flux – cell-based, HEK293 alpha2C/GIRK1/2, thallium flux, primary screen (AID 624;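 active means fluorescence slope after compound addition differing from the mean of all screened samples at 99.7% confidence, in either direction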;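 further: slope of fluorescence ratio to pre-addition baseline per second over 15 to 24 s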); conditions: thallium flux BTC fluorescence, at 10 µM, actives lie on both sides
# Chain of Alpha-2C adrenergic receptor (Homo sapiens) (P18825 whole entry, looked up): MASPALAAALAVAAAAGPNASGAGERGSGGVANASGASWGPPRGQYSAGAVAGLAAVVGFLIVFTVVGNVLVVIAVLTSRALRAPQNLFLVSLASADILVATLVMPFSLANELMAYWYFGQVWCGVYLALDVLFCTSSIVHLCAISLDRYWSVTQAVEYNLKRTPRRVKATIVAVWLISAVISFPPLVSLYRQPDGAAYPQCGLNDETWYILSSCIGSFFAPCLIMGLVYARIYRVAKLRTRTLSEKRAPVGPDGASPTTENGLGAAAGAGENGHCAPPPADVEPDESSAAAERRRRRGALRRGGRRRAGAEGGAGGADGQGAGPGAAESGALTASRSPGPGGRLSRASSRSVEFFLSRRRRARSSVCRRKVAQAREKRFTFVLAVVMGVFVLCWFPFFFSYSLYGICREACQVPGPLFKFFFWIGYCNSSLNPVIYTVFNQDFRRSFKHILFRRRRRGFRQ
# [9] = inhibitors of larval lipid processing in zebrafish, primary screen, whole organism, PED6 fluorescence, gall bladder and intestine (AID 686;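 active means a full or partial loss of lipid-probe fluorescence in the fish gall bladder, intestine or both, judged by eye; inactive means no fluorescence loss, or compound toxic to the fish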;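 further: larvae 5 to 7 days old with five fish per well; signal comes from phospholipase A2 cleavage of quenched PED6 carried via bile; overnight exposure to compound and PED6 before scoring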); conditions: Zebrafish larvae PED6 lipid processing, fluorescence scoring; screened at 20 µM (by protocol)
# [10] = loss of swimming-algae plug formation – whole organism, Chlamydomonas reinhardtii, WT vs cilia-less mutant, absorbance, 96-well, primary screen (AID 463189); conditions: Chlamydomonas reinhardtii gravitaxis, OD600 absorbance, 2 days; at 10 µM; stronger effect = higher value;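 further: 0% = wild type cc124 cells in DMSO and 100% = ciliumless bld1 mutant cells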
# [11] = blockers of RIG-like receptor reporter activation – cell-based, Sendai virus stimulus, luciferase, 10K MLSCN set, TLR/RLR signaling modifier project, primary screen (AID 602276;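 active means inhibition at or above 50% at 10 µM; inactive means inhibition below 50%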;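 further: firefly luciferase from ISG56 promoter only with Renilla not read in this screen; 0% = Sendai virus plus DMSO and 100% = medium plus DMSO without virus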); conditions: HEK293 RL24 IRF3 luciferase reporter, at 10 µM, stronger effect = higher value
# [12] = TLR3 IRF3 reporter activation blockers – cell-based, poly I:C stimulus, luciferase, 10K MLSCN set, primary screen (AID 602277;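 active means inhibition of the reporter signal at or above 50%; inactive means inhibition below 50%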); conditions: HEK293-TLR3 RL24 IRF3 luciferase reporter, at 10 µM, stronger effect = higher value
# [13] = measured here: cell density z-score
# [14] = measured here: nuclear c-Myc green intensity z-score
# [15] = measured here: nuclear pErk red intensity z-score, stronger effect = higher value
SMILES,cell count [1],inhibition [1],inhibition of aggregation [2],nuclei count [2],inhibition [3],nuclei count [3],"z-score [4, 13]","z-score [4, 14]","z-score [4, 15]",inhibition [5],fluorescence slope [6],NADPH fluorescence slope [7],slope [8],outcome [9],inhibition [10],inhibition [11],inhibition [12]
N[C@@H](Cc1ccc(O)c(I)c1)C(=O)O,525,0.1% (inactive),1.7% (inactive),92.3%,-11.6% (inactive),110%,-0.528,-0.732,-0.19,-4.44% (inactive),-0.463 (inactive),3e-05 (inactive),0.00503 (inactive),inactive,0.129% (inactive) and -19.2% (inactive),9.28% (inactive),24.3% (inactive)
CCN(CC)CC#CCOC(=O)C(O)(c1ccccc1)C1CCCCC1 (stereo not drawn),506,-6.6% (inactive),-15.9% (inactive),97.3%,4.9% (inactive),112%,-0.442,-0.591,0.229,5.42% (inactive),-0.492 (inactive),-7.5e-05 (inactive),0.00459 (inactive),inactive,6.66% (inactive) and 16.9% (inactive),9.64% (inactive),30.4% (inactive)
Oc1c(Cl)cc(Cl)cc1CNc1ccc(Br)cn1,580,-1.3% (inactive),-20.5% (inactive),108%,-9.9% (inactive),102%,-1.08,0.507,-0.618,-3.5% (inactive),-0.357 (inactive),1.5e-05 (inactive),0.00449 (inactive),inactive,-5.67% (inactive),17% (inactive),20.5% (inactive)
NC(N)=NC(N)=NCCc1ccccc1,589,-4.3% (inactive),-8.6% (inactive),93.2%,-58.8% (inactive),108%,-1,-0.445,-0.339,-2.46% (inactive),-0.439 (inactive),-1.7e-05 (inactive),0.004 (inactive),inactive,-5.62% (inactive),10.9% (inactive),30.4% (inactive)
Cc1ccc(-n2nc3cc(Cl)c(NC(=O)c4ccco4)cc3n2)cc1,566,-2.6% (inactive),-7.2% (inactive),112%,-52% (inactive),137%,-0.552,1.17,-0.609,-0.674% (inactive),-0.459 (inactive),-5.2e-05 (inactive),0.00706 (inactive),inactive,6.11% (inactive),-16.5% (inactive),-49.9% (inactive)
Cn1nnnc1SCC1=C(C(=O)O)N2C(=O)[C@@H](NC(=O)[C@H](O)c3ccccc3)[C@H]2SC1,634,-4% (inactive),-4.8% (inactive),106%,-44% (inactive),107%,1.21,1.9,-1.92,11.3% (inactive),-0.45 (inactive),-5.3e-05 (inactive),0.00577 (inactive),inactive,22.9% (inactive),10.3% (inactive),42% (inactive)
CC(C)(C)OC(=O)N1CC=C2C(C#N)=C(N)C(C#N)(C#N)[C@H](c3cccnc3)[C@H]2C1,461,-13.5% (inactive),45.1% (active),70.7%,28.8% (inactive),112%,-1.09,-0.413,0.348,-0.624% (inactive),-0.387 (inactive),-4.5e-05 (inactive),0.00436 (inactive),inactive,2.34% (inactive),11.2% (inactive),10.3% (inactive)
OC[C@H]1O[C@@H](n2cnc3c(Nc4ccccc4)ncnc32)[C@H](O)[C@@H]1O,606,-3.3% (inactive),17.1% (inactive),104%,-19.9% (inactive),107%,1.07,-1.93,-0.432,-0.828% (inactive),-0.459 (inactive),-4.6e-05 (inactive),0.00784 (inactive),inactive,-14.4% (inactive),-32.6% (inactive),-55.1% (inactive)
CCCCc1c(O)nc(SCCN(C)C)n(-c2ccccc2)c1=O,326,-8.8% (inactive),2.2% (inactive),94.9%,-40.2% (inactive),96.4%,-1.09,2.21,0.182,12.3% (inactive),-0.438 (inactive),-0.000152 (inactive),0.00653 (inactive),inactive,-12.4% (inactive),7.92% (inactive),1.23% (inactive)
